Assay outcomes as filed in PubChem BioAssay.
Gal4-VP16 FLuc = counter-screen for ROR gamma inhibitors: Gal4-VP16 reporter | Potency, µM (titrated, usually from 53.6 µM), for the others: top-dose activity, negative = inhibition, actives largely listed as inhibitors | hit rate 3.5% among 310,000 | AID 2546 | Drosophila S2 Gal4-VP16 UAS-luciferase, luminescence, 20 h;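 also: Gal4-VP16 expression switched on by copper sulfate through the metallothionein promoter; potency is read from the fitted curve at half-maximal effect; % is scaled to controls: 0 for no effect and ±100 for the full control effect; nearly all actives have a fitted effect of over 50% in size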
TGFb SMAD3 inh = inhibitors of TGF-b signaling. HepG2 CAGA-GFP TGF-b/SMAD3 reporter, GFP fluorescence, 18 h; TGF-beta stimulated, 500 pg/mL final. hit rate 1.2% among 410,000. Potency, µM (highest dose often 46.1 µM), for the others: top-dose activity, negative = inhibition, actives largely listed as inhibitors; also: potency is read from the fitted curve at half-maximal effect; % is scaled to controls: 0 for no effect and ±100 for the full control effect; nearly all actives have a fitted effect of over 65% in size
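Cell-based qHTS in HEPG2 carrying a CAGA-GFP Smad reporter; compounds added before 500 pg/mL final TGF-beta, 18 h incubation at 37 degrees C, GFP fluorescence quantified per cell by imaging cytometry.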
HepG2 tox-1 = kills HepG2 cells in TGF-b inhibitor counter-screen; HepG2 CAGA-GFP viability, ATP luminescence, 18 h; Potency, µM (doses to about 46.1 µM), without a hit: at the top dose activity change, negative = cytotoxicity, hits mostly cytotoxic; hit rate 0.76% among 410,000; also: potency is read from the fitted curve at half-maximal effect
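HepG2 CAGA-GFP cells (1000/well, DMEM with 1% FBS) received compound, then TGF-beta at 500 pg/mL final, and were incubated 18 hours at 37 degrees C. Viability was read by CellTiter-Glo luminescence. Media-only wells were set as complete cell-killing and DMSO as no toxicity.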
ATXN2 expr inh = reduces ATXN2 reporter expression in HEK-293 cells. HEK-293 ATXN2-luciferase reporter, luminescence, 24 h. Potency, µM (top dose mostly 57 µM), inactives show at the highest dose activity change, negative = inhibition, most hits filed as inhibitors. hit rate 0.72% among 360,000; also: potency is read from the fitted curve at half-maximal effect; % is scaled to controls: 0 for no effect and ±100 for the full control effect; nearly all actives have a fitted effect of over 55% in size
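qHTS (up to 57 uM final) was run with 24 h compound exposure of reporter cells at 37 °C. Each well was multiplexed: SteadyGlo luminescence measured ATXN2-luciferase expression after a fluorogenic Gly-Phe-AFC viability readout (25 uM final).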
RORg inh = inhibitors of mouse ROR gamma transcriptional activity. Drosophila S2 Gal4-RORgamma UAS-luciferase reporter, 20 h. Potency, µM (series often up to 53.6 µM), without a hit: at the highest dose activity change, negative = inhibition, actives largely listed as inhibitors. hit rate 5.4% among 310,000; also: potency is read from the fitted curve at half-maximal effect; % is scaled to controls: 0 for no effect and ±100 for the full control effect; nearly all actives have a fitted effect of over 60% in size
Target sequence (P51450 whole entry, looked up, the tested form may be a part): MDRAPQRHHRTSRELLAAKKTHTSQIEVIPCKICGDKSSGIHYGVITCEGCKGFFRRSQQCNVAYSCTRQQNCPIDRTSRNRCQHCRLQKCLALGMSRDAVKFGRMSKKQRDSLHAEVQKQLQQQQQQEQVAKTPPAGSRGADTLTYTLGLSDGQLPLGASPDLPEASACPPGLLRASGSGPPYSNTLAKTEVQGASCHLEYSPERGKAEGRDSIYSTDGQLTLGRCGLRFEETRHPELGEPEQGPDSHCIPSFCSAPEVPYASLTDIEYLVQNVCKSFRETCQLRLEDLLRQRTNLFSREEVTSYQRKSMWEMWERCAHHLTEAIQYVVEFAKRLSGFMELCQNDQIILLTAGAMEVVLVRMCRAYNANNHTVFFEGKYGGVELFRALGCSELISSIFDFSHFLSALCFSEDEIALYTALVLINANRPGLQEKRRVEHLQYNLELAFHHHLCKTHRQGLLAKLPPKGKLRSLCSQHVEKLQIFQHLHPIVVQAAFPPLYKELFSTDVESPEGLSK
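Compounds are pin-transferred onto Drosophila Schneider cells expressing a copper-inducible Gal4–ROR gamma transactivation domain fusion. After 1 hr, copper sulfate is added to 700 uM final; luciferase is read 20 hr later.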
S2 tox = reduces viability in counter-screen for ATXN expression inhibitors | S2 cells (HEK-293 line with an ATXN2-luciferase reporter) viability, CellTiter-Fluor protease fluorescence, 24 h | Potency, µM (series often up to 56.7 µM), hits mostly cytotoxic | hit rate 0.49% among 400,000; also: potency is read from the fitted curve at half-maximal effect; nearly all actives have a fitted effect of over 40% in size
TGFb confirm = confirmation of TGF-b signaling inhibitors in HepG2 reporter cells. shares compounds with TGFb SMAD3 inh. HepG2 CAGA-GFP TGF-b reporter, GFP fluorescence, 18 h; cells stimulated with TGF-beta, 500 pg/mL. Potency, µM (series often up to 46.1 µM), for the others: top-dose activity, negative = inhibition, usual class: inhibitors. hit rate 63% among 1,600; also: potency is read from the fitted curve at half-maximal effect; % is scaled to controls: 0 for no effect and ±100 for the full control effect; nearly all actives have a fitted effect of over 65% in size
HepG2 tox-2 = counter-screen for TGF-b inhibitors: cytotoxicity in HepG2 cells | Potency, µM (series often up to 46.1 µM), for the others: at the top dose activity, negative = cytotoxicity, usual class: inhibitors | hit rate 27% among 1,600 | HepG2 CAGA-GFP viability, ATP luminescence, 18 h; cells stimulated with TGF-beta, 500 pg/mL | shares compounds with TGFb SMAD3 inh | AID 720535; also: potency is read from the fitted curve at half-maximal effect; % is scaled to controls: 0 for no effect and ±100 for the full control effect; nearly all actives have a fitted effect of over 70% in size
CCL64 TGFb inh = TGF-b inhibition, CCL64 orthogonal assay; shares compounds with TGFb SMAD3 inh; Potency, µM (highest dose often 46.1 µM), without a hit: top-dose activity, negative = inhibition, hits mostly inhibitors; hit rate 41% among 1,600; CCL64 CAGA-GFP reporter, TGF-b stimulated, GFP fluorescence, 18 h; AID 720536; also: potency is read from the fitted curve at half-maximal effect; nearly all actives have a fitted effect of over 65% in size
COP TGFb inh = blocks TGF-b signaling in HepG2 COP reporter; AID 720537; shares compounds with TGFb SMAD3 inh; Potency, µM (titrated, usually from 46.1 µM), without a hit: at the top dose activity, negative = inhibition, usual class: inhibitors; hit rate 3% among 1,600; HepG2 COP-GFP TGF-b reporter, GFP fluorescence, 18 h; cells stimulated by added recombinant TGF-beta; also: potency is read from the fitted curve at half-maximal effect; nearly all actives have a fitted effect of over 70% in size
SKNSH spheroid = reduced viability of SK-N-SH 3D spheroids, orthogonal test; shares compounds with ATXN2 expr inh; SK-N-SH 3D spheroid viability, PI/Hoechst imaging, 72 h; Potency, µM (titrated, usually from 30.7 µM), actives largely listed as inhibitors; hit rate 70% among 65; AID 1347135
SJ-GBM2 3D tox = lowers viability of SJ-GBM2 3D spheroids; shares compounds with ATXN2 expr inh; SJ-GBM2 3D spheroid viability, PI/Hoechst imaging, 72 h; Potency, µM (titrated, usually from 30.7 µM), actives largely listed as inhibitors; hit rate 80% among 65; AID 1347136
Daoy spheroid = Daoy 3D spheroid viability loss; hit rate 50% among 65; Potency, µM (series often up to 30.7 µM), usual class: inhibitors; shares compounds with ATXN2 expr inh; Daoy 3D spheroid viability, PI/Hoechst imaging, 72 h
TC32 3D caspase = activates caspase in TC32 3D spheroids | TC32 3D spheroids, caspase-3/7 fluorescence imaging, 24 h | shares compounds with ATXN2 expr inh | hit rate 30% among 65 | Potency, µM (titrated, usually from 30.7 µM), actives largely listed as inhibitors
TC32 spheroid = kills TC32 spheroids in orthogonal 3D test; Potency, µM (titrated, usually from 30.7 µM), usual class: inhibitors; TC32 3D spheroid viability, PI/Hoechst imaging, 72 h; hit rate 60% among 65; shares compounds with ATXN2 expr inh
MG63 spheroid = kills MG-63 (6-TG R) spheroids in orthogonal 3D test | shares compounds with ATXN2 expr inh | MG-63 (6-TG R) 3D spheroid viability, PI/Hoechst imaging, 72 h | Potency, µM (series often up to 30.7 µM), actives largely listed as inhibitors | hit rate 50% among 65 | AID 1347140
RD spheroid = reduced viability of RD 3D spheroids, orthogonal test | shares compounds with ATXN2 expr inh | RD rhabdomyosarcoma 3D spheroid viability, PI/Hoechst imaging, 72 h | Potency, µM (series often up to 30.7 µM), actives largely listed as inhibitors | hit rate 50% among 65
Numbers without * were called inactive; ! = not active in a repeat. Shown are actives, neighbours in structure and some others; about 6.3% of the full set was active somewhere. Calls follow the shape of the dose curve; as a rule, active = well fitted curve in the direction sought with a large enough effect; inconclusive = small, poorly fitted or top-dose-only effect, or another doubt; inactive = no such curve, though single readings can be large; an effect the other way counts as inactive or inconclusive.

What do the screens show for `NC[C@H](CS(=O)(=O)O)c1ccc(Cl)cc1`?
Gal4-VP16 FLuc: -15.8%; RORg inh: -0.6%

How did Cc1cc(C)cc(OP(=O)(Oc2cc(C)cc(C)c2)Oc2cc(C)cc(C)c2)c1 do in these assays?
Gal4-VP16 FLuc: 4.2%; RORg inh: -4.4%

What do the screens show for `C[C@H]1C[C@@H](C)C(=O)[C@@H]([C@H](O)CC2CC(=O)NC(=O)C2)C1`?
Gal4-VP16 FLuc: 2.82µM*!; TGFb SMAD3 inh: 0.708µM*; HepG2 tox-1: -20.9%; ATXN2 expr inh: 1.12µM*; RORg inh: 0.251µM*!; S2 tox: inactive; TGFb confirm: 1.03µM*; HepG2 tox-2: inconclusive; CCL64 TGFb inh: 0.326µM*; COP TGFb inh: 25.0%

What do the screens show for `Nc1nc(F)nc2c1ncn2[C@@H]1O[C@H](CO)[C@@H](O)[C@H]1O`?
Gal4-VP16 FLuc: -3.6%; TGFb SMAD3 inh: 0.794µM*; HepG2 tox-1: -36.6%; ATXN2 expr inh: 2.51µM*; RORg inh: -3.7%; S2 tox: 3.16µM*; TGFb confirm: 0.581µM*; HepG2 tox-2: 0.461µM*; CCL64 TGFb inh: 1.16µM*; COP TGFb inh: 25.4%

What do the screens show for `C[C@]12CCC3C(CC[C@H]4C[C@H](O)CC[C@]34C)C1C[C@@H](O)[C@@H]2O` (stereo partly drawn)?
TGFb SMAD3 inh: -4.0%; HepG2 tox-1: -7.9%; ATXN2 expr inh: 0.5%; S2 tox: inactive

How did C=C(C)[C@@]12OC3(c4ccccc4)O[C@@H]1C1[C@@H]4O[C@]4(CO)[C@@H](O)[C@]4(O)C(=O)C(C)=C[C@H]4[C@@]1(O3)[C@H](C)[C@H]2OC(=O)/C=C/C=C/c1ccccc1 (stereo partly drawn) do in these assays?
TGFb SMAD3 inh: -97.6%; HepG2 tox-1: -86.8%; ATXN2 expr inh: -9.7%; S2 tox: inconclusive; TGFb confirm: inconclusive; HepG2 tox-2: inconclusive; CCL64 TGFb inh: inconclusive; COP TGFb inh: -5.5%

How did CC(=O)O[C@@]12CO[C@H]1C[C@H](O)[C@@]1(C)C(=O)[C@H](O)C3=C(C)[C@@H](O)C[C@@](O)([C@@H](OC(=O)c4ccccc4)[C@@H]21)C3(C)C do in these assays?
ATXN2 expr inh: -7.5%

How did C[C@@H]1CN([C@H](C)CO)C(=O)c2c(c3ccccc3n2C)-c2ccccc2CO[C@@H]1CN(C)Cc1ccc(O)cc1 do in these assays?
TGFb SMAD3 inh: inconclusive; HepG2 tox-1: -27.2%; ATXN2 expr inh: inconclusive; S2 tox: inconclusive

Results for C[C@H]1CCC/C=C/[C@@H]2C[C@H](O)C[C@H]2[C@@H](O)/C=C/C(=O)O1 ?
TGFb SMAD3 inh: -108.9%; HepG2 tox-1: -40.9%; ATXN2 expr inh: inconclusive; S2 tox: inconclusive; TGFb confirm: 0.058µM*; HepG2 tox-2: 0.13µM*; CCL64 TGFb inh: inconclusive; COP TGFb inh: 78.2%

What do the screens show for `CCN1C[C@]2(C)CC[C@H](OC)[C@@]34[C@H]1C1(OCO[C@@]15C[C@H](OC)C1C[C@]3(O)C5[C@H]1OC)[C@@H](O)[C@H]24`?
Gal4-VP16 FLuc: -4.6%; RORg inh: 7.1%

How did Nc1nc(F)nc2c1ncn2[C@@H]1O[C@H](CO)[C@@H](O)[C@@H]1O do in these assays?
Gal4-VP16 FLuc: -13.5%; TGFb SMAD3 inh: 0.501µM*; HepG2 tox-1: -38.1%; ATXN2 expr inh: 1.72µM*!; RORg inh: -7.0%; S2 tox: inactive; TGFb confirm: 0.461µM*; HepG2 tox-2: 0.461µM*; CCL64 TGFb inh: -33.2%; COP TGFb inh: 42.0%; SKNSH spheroid: 0.456µM*; SJ-GBM2 3D tox: 0.287µM*; Daoy spheroid: 0.362µM*; TC32 3D caspase: 3.62µM*; TC32 spheroid: 2.04µM*; MG63 spheroid: 0.204µM*; RD spheroid: 1.44µM*
